The list is not random: actives were taken first. Their share in the collection is about 10%.
BAZ2B block: inhibitors of human BAZ2B bromodomain. Potency, µM (highest dose often 114 µM), for the others: top-dose activity change, negative = inhibition, actives largely listed as inhibitors. AlphaScreen BAZ2B-H3K14Ac peptide displacement. Q9UIF8. 4.4% of 360,000 active; note: % is set by controls: 0 for no effect and ±100 for the full control effect; nearly all actives have a fitted effect of over 60% in size
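Inhibition is scored as reduced AlphaScreen emission. The BAZ2B/b-H3(5-23)K14Ac complex (50 nM each) in PBS pH 7.4, 0.01% Tween-20 meets compound (up to 110 uM) for 30 min at RT before bead addition.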
HP1b chromo inh: blocks HP1-beta chromodomain binding to methylated histone tails; AlphaScreen HP1-beta / biotin-H3K9me3 peptide binding; P83916; 0.56% of 390,000 active; Potency, µM (highest dose often 114 µM), for the others: top-dose activity change, negative = inhibition, usual class: inhibitors; note: nearly all actives have a fitted effect of over 70% in size
Target sequence (P83916 whole entry, looked up): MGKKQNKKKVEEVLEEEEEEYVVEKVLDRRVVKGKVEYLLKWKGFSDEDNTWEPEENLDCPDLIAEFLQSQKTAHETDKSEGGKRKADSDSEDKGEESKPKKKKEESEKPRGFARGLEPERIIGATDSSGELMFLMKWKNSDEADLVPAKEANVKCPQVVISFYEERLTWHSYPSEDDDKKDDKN
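Compound inhibition of the preformed complex between 50 nM HP1-beta and 50 nM biotinylated H3K9me3 peptide was read by AlphaScreen. Buffer was PBS pH 7.4 with 0.01% Tween-20. Incubations ran 30 min at room temperature, with 10 ug/mL donor/acceptor beads.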
GLS inhibitor: blocks human kidney-isoform glutaminase activity. GLS enzymatic activity, qHTS titration. Potency, µM (series often up to 45.5 µM), for the others: at the top dose activity change, negative = inhibition, most hits filed as inhibitors. 0.21% of 410,000 active. AID 624170; note: % is set by controls: 0 for no effect and ±100 for the full control effect
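Read-out is an Amplex red fluorescence increase coupled through glutamate oxidase and HRP, measured before and after 30 min room-temperature incubation. hKGA is in 45 mM KH2PO4 (pH 8.2) with 0.02% Tween-20; glutamine added as 1mM solution.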
G9a block: G9a (human) methyltransferase inhibition | Q96KQ7 | G9a H3K9 monomethylation, AlphaScreen, 2 h | Potency, µM (top dose mostly 102 µM), for the others: top-dose activity, negative = inhibition, usual class: inhibitors | 8.8% of 350,000 active | AID 504332; note: % is set by controls: 0 for no effect and ±100 for the full control effect; nearly all actives have a fitted effect of over 75% in size
Target sequence (Q96KQ7 913-1193 limits assumed): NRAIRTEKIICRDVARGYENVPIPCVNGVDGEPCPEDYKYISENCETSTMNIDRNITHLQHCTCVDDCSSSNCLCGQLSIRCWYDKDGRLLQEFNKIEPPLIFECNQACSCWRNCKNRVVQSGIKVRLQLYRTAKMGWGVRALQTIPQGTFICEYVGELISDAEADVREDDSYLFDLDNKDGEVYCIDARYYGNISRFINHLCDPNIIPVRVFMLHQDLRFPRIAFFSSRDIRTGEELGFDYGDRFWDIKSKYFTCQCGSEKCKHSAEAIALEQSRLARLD
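G9a (20 nM) was preincubated 15 min with compound, then reacted 2 h at room temperature with 500 nM biotin-H3K9 peptide and 20 µM SAM. Monomethyl-H3K9 detected by AlphaScreen using anti-H3K9me1 antibody.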
JMJD2A Tudor: blocks the human JMJD2A Tudor domain; 4.4% of 390,000 active; O75164; AlphaScreen JMJD2A-Tudor / H3K4me3 peptide binding; Potency, µM (series often up to 114 µM), for the others: at the highest dose activity change, negative = inhibition, hits mostly inhibitors; note: % is set by controls: 0 for no effect and ±100 for the full control effect; nearly all actives have a fitted effect of over 50% in size
Starred values were filed as active, the others as inactive; ? = inconclusive; . = not tested or not shown; ! = not active in a repeat; [ ] = another dose, or the depositor's remark. Calls come from the whole dose curve; as a rule, active = well fitted curve in the direction sought with a large enough effect; inconclusive = small, poorly fitted or top-dose-only effect, or another doubt; inactive = no such curve, though single readings can be large; an effect the other way counts as inactive or inconclusive. Potency is the fitted concentration of half-maximal effect.

SMILES | BAZ2B block | HP1b chromo inh | GLS inhibitor | G9a block | JMJD2A Tudor
CCOc1ccccc1CNC(=O)c1ccc2c(c1)sc1nc(-c3ccccc3)cn12 | 0.7% | 41.3% | -20.4% | 0.1%[59 µM] | -9.2%
O=C1/C(=C\c2ccccn2)SC(=S)N1c1ccc(S(=O)(=O)Nc2nccs2)cc1 | 50.1µM* | ? | 3.8% | . | 17.8µM*
C#CCSc1nc(-c2cccs2)ccc1C#N | 73.2% | 50.5% | 3.8% | 21.0%[12.7 µM] | 40.7%
NCCNc1ccc(C(=O)N2c3ccccc3Sc3ccccc32)cc1[N+](=O)[O-] | 39.8µM* | -29.1% | -6.4% | ? | ?
CCOC(=O)c1sc(SCC(=O)Nc2ccc(N(C)C)cc2)nc1N | 44.7µM* | ? | 87.4% | 11.2µM* | ?
Cc1c(C(=O)N(C)C2CCCCC2)sc2nc3ccc(N)cc3n12 | . | . | . | 25.1µM* | .
CC(C)NCCCOc1ccc(Cl)cc1Br | ? | ? | 2.1% | . | 31.6µM*
COc1ccc(-n2c(C)cc(C(=O)CSc3ccc(NC(C)=O)cc3)c2C)cc1 | 44.7µM* | ? | 9.3% | ? | ?
Cn1nnnc1SCCNCc1ccc(F)cc1 | 7.1% | -1.8% | -1.3% | 2.0%[59 µM] | -0.3%
O=C(c1ccc(F)cc1)C1CCN(CCn2c(=O)[nH]c3ccccc3c2=O)CC1 | ? | 0.9% | 1.2% | 0.794µM*! | -19.4%
CCCCN(C(=O)c1cccc(C)c1)c1c(N)n(CCC)c(=O)[nH]c1=O | 7.0% | 48.1% | -11.5% | 24.5% | 2.7%
COc1cccc(C=Nc2cc(C(C)C)c(O)cc2C)c1O | . | 79.4µM* | 41.4% | . | 56.2µM*
CC(=O)c1ccc(Sc2nnnn2-c2ccccc2)c([N+](=O)[O-])c1 | ? | -2.4% | -1.3% | ? | -23.2%
COc1cccc(Cn2cccc(NC(=O)NC3CCCCC3)c2=O)c1 | ? | 10.1% | -9.7% | ? | -13.9%
CC(=O)c1ccc(N2C(=O)[C@@H]3[C@H](C2=O)[C@H]2c4ccccc4C=NN2[C@@H]3C(C)=O)cc1 | 13.5% | 31.0% | -16.9% | . | -15.2%
CCN(Cc1ccncc1)C(=S)Nc1ccccc1 | -2.6% | 33.6% | 13.9% | 48.9%[12.7 µM] | 5.2%
Nn1c(Cc2cccc3ccccc23)nnc1SC1CCOC1=O (stereo not given) | -37.1% | 36.7% | -15.7% | ? | 89.1µM*
Cc1ccc(C(=O)NCC(c2ccc3c(c2)OCO3)N2CCOCC2)cc1 (stereo not given) | 3.7% | 20.1%[57 µM] | 2.7% | 3.4%[59 µM] | -1.3%
O=C(CSc1ncnc2[nH]ncc12)Nc1nc(-c2ccc(F)c(F)c2)cs1 | -33.0% | 56.6% | -14.7% | 0.2% | -30.6%
COC(=O)c1ccccc1NC(=O)c1cc[n+](C)cc1 | . | 20.5% | -2.0% | . | -12.1%
COc1cc(NC(=O)Cc2ccccc2OC)cc(OC)c1 | 1.0% | 25.3% | 3.2% | 10.0%[12.7 µM] | -12.8%
Cc1cc(NS(=O)(=O)c2ccc(Nc3nc(-c4sc(N)nc4C)cs3)cc2)no1 | ? | ? | ? | -10.1%[12.7 µM] | 56.2µM*
Nc1nc2ncc(C(=O)c3cc(Cl)cc(Cl)c3O)cc2s1 | -26.9% | ? | 0.0% | 50.1µM* | ?
Cc1cccc(NNC(=O)C2CCC2)c1 | 0.7% | 59.6% | 17.4% | 31.6µM* | 3.3%
COc1cccc(NC(=S)NCCN2CCOCC2)c1 | 6.7% | 14.7% | 16.9% | 23.0%[59 µM] | -7.0%
CN(C)c1ccc(-c2c(-c3ccc4c(c3)OCO4)noc2-c2ccsc2)cn1 | -5.7% | 11.4% | 2.4% | . | -20.4%
Cc1ccc2c(c1Br)/C(=N/N1C(=O)c3ccccc3C1=O)C(=O)N2 | -10.2% | 34.8% | 2.4% | 13.5% | -18.9%
CCc1ccccc1NC1=NCC(=O)N1Cc1ccccc1 | 79.4µM* | 32.2% | 15.3% | 44.7µM* | -0.3%
Cc1ccn2c(Nc3ccc4c(c3)OCCO4)c(-c3ccc(C)o3)nc2c1 | 31.6µM* | -7.3% | -4.7% | 25.1µM* | 44.7µM*
COc1ccc(/C=C2\CN(Cc3ccccc3)C/C(=C\c3ccc(OC)c(O)c3)C2=O)cc1O | 39.8µM* | ? | 15.0% | 44.7µM* | ?

From PubChem
